In one experiment the target is Albumin (Bos taurus) (UniProt P02769). The experiment is described as follows: compounds binding labelled BSA control protein – biochemical, small-molecule microarray, Alexa647 label, 635/667 nm fluorescence, artefact control for SMM control protein annotation, profiling panel (AID 1118).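 Also: score merges 667 nm emission intensity and signal-to-noise per printed compound spot.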 The settings on record: BSA-A647 binding, fluorescence 635 nm, higher = more signal.

The nature of experiment [1]: probe aXIP binding to arrayed compounds – biochemical, NeuroSMM set, 635/667 nm fluorescence, primary screen (AID 1119).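 Also: probe is the protein aXip251-270 applied at 1 µg/mL to compound-printed slides; binding of probe to printed compounds measured as 667 nm fluorescence plus signal to noise.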 To be noted: small-molecule microarray, higher = more signal, called active from +8 up or from −8 down.
The nature of experiment [2]: probe aNOTCH3 binding on compound microarray – biochemical, small-molecule microarray, 635/667 nm fluorescence, primary screen (AID 1120).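 Also: probe is a biotin-tagged antibody raised against NOTCH3 rather than NOTCH3 protein; score merges spot fluorescence near 667 nm with spot signal to noise.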 The settings on record: higher = more signal.
Experiment [3] is described as follows: probe aNOTCH2 binding on compound microarray – biochemical, small-molecule microarray, 635/667 nm fluorescence, primary screen (AID 1121).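 Also: score merges feature fluorescence read at 667 nm with its signal to noise.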 To be noted: higher = more signal.
Experiment [4] concerns the target Carbonic anhydrase 2 (Homo sapiens) (UniProt P00918). The experiment is described as follows: compounds binding carbonic anhydrase 2 – biochemical, small-molecule microarray, Alexa647-labelled CAII, profiling panel (AID 1122). To be noted: CAII-A647 binding fluorescence, higher = more signal.
A short description of experiment [5]: COS7 lysate on small-molecule microarray, probe aHis, 635 nm (AID 1123).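 Also: z-score combines 667nm fluorescence intensity with signal-to-noise per printed compound spot.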 The settings on record: COS7 cell lysate, fluorescence, higher = more signal.
The nature of experiment [6]: probe aLAP1 signal on lysate-treated microarray – cell lysate, small-molecule microarray, COS7 lysate, primary screen (AID 1124).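 Also: lysate comes from COS7 cells expressing LAP1 and is applied at 0.3 µg/mL; score merges spot fluorescence near 667 nm with signal-to-noise over triplicate slides.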 The settings on record: probe aLAP1, fluorescence, higher = more signal.
In a further experiment the test system is Sam68 (KHDRBS1). The experiment is described as follows: compounds binding KHDRBS1 protein – biochemical, small-molecule microarray, 635 nm fluorescence, primary screen (AID 1125).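 Also: score merges 667 nm channel intensity with signal to noise over triplicate slides.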 To be noted: higher = more signal.
The subject of experiment [7] is Chordin-like protein 2 (CHRDL2). Put plainly: compounds binding chordin-like 2 – biochemical, small-molecule microarray, 635 nm fluorescence, primary screen (AID 1126).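 Also: printed compound slides probed with Chrdl2 protein at 4 µg/mL for 1 h at 4 C; score merges 667 nm emission intensity with signal to noise over three replicate slides.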 To be noted: fluorescence 635 nm, higher = more signal.
In experiment [8] the target is Concanavalin-A (Canavalia ensiformis) (UniProt P02866). The experiment is described as follows: compounds binding concanavalin A lectin – biochemical, small-molecule microarray, Alexa647 label, 635 nm, artefact control for SMM control protein annotation, primary screen (AID 1127).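 Also: z combines 667 nm emission intensity with signal-to-noise across three replicate slides.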 To be noted: ConA-A647 binding fluorescence, higher = more signal.

The source made the active and inactive calls.

Albumin (Bos taurus), sequence (P02769 whole entry, looked up): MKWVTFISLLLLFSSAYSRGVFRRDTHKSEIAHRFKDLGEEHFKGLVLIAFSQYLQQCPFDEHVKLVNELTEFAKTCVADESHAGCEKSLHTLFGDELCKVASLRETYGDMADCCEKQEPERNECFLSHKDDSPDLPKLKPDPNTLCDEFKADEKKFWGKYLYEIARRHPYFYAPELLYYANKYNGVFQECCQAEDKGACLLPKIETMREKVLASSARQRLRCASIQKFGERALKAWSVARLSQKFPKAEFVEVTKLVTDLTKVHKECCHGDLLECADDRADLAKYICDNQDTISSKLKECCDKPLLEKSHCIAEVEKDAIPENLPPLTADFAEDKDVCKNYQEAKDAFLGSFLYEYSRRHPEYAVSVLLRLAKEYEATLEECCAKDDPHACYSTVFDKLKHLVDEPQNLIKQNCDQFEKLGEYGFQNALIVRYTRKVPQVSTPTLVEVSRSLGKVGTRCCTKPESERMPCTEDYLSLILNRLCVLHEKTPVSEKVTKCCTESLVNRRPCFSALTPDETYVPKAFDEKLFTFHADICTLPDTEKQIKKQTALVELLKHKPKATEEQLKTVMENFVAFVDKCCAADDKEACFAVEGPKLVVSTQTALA
Concanavalin-A (Canavalia ensiformis), sequence (P02866 whole entry, looked up): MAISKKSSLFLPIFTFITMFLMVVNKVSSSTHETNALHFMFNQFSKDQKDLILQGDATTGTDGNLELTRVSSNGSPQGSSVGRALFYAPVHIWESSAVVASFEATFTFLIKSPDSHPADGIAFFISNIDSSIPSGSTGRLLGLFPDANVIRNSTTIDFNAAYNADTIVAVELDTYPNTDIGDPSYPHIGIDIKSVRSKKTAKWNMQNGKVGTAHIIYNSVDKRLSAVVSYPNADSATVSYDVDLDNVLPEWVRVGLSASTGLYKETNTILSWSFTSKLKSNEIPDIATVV

As to `COC(=O)C[C@H]1O[C@]2(C(=O)N(C)c3ccccc32)[C@@H](C)[C@@H]1[Si](C)(C)F`, the composite z-score in the experiment with Albumin (Bos taurus) was -0.255; in experiment [2] it was -0.0584; in [3] it was -0.161; in experiment [4] it was 0.224; in [5], 0.597; in experiment [6], -0.0413. The results for the composite z-score (with Sam68 (KHDRBS1); in experiment [7]; in experiment [8]) were 1.09, 0.592 and 0.596, respectively. Also, the composite Z-score in [1] is 0.448 (inactive).

With `C=CCOC(=O)[C@@H]1[C@H]2C(=O)O[C@H](c3ccccc3)[C@H](c3ccccc3)N2[C@H](c2ccc(OCCOC(=O)[C@H]3C[C@H]4C(=O)N5CCC[C@H]5C(=O)N4[C@H]3c3ccc(O)cc3)cc2)[C@@]12C(=O)Nc1ccc(I)cc12`, the composite z-score is -1.18 with Albumin (Bos taurus); -0.213 in experiment [2]; 0.0701 in experiment [3]; 0.339 in experiment [4]; 1.58 in experiment [5]; -0.299 in experiment [6]. The composite z-score amounted to 1.3 in the experiment with Sam68 (KHDRBS1), 1.09 in [7] and 1.13 in [8]. For the same molecule, the composite Z-score in experiment [1] was 0.76 (inactive).

On to `C=CCN1C(=O)[C@@]2(CC=C)N=C(c3ccc(OCCCO)cc3)O[C@H]2c2ccccc21`, for which the composite z-score turned out to be 0.272 in the experiment with Albumin (Bos taurus); 0.323 in [2]; 0.189 in [3]; 0.614 in [4]; 3.3 in experiment [5]; 1.05 in experiment [6]. Further, the figures for the composite z-score (in the experiment with Sam68 (KHDRBS1); in experiment [7]; in [8]) were 1.3, 1.33 and 1.05, respectively. Further, in experiment [1], the composite Z-score is 0.33 (inactive).

For the molecule `CN1C=C(C(=O)OCCS(C)(=O)=O)C(C(=O)OCCS(C)(=O)=O)=CC(c2ccc(CO)cc2)=CC1C1CC1` (stereo not given), the composite z-score with Albumin (Bos taurus) was -0.0317; in experiment [2] it was -0.0918; in [3], -0.133; in experiment [4] it was 0.497; in [5], 0.951; in experiment [6], 0.901. For the same molecule, the composite z-score is 0.449 in the experiment on Sam68 (KHDRBS1), -0.246 in [7] and 0.168 in [8]. For the same molecule, the composite Z-score in [1] was 0.0063 (inactive).

As to `Cc1ccc(S[C@]2(C(=O)NCCCN(C)C)CC(=O)N(Cc3ccccc3C(F)(F)F)[C@@H]2c2ccc(CO)cc2)cc1`, the composite z-score with Albumin (Bos taurus) was 0.54; in experiment [2] it was -0.0639; in [3], -0.0013; in experiment [4], 0.211; in experiment [5], 0.0645; in experiment [6], -0.41. The composite z-score was 0.0809 in the experiment with Sam68 (KHDRBS1), -0.327 in experiment [7] and -1.48 in [8]. For the same molecule, the composite Z-score in [1] was -0.676 (inactive).

For the molecule `COc1cc(NN2C(C(O)c3ccco3)C=CC3C(=O)N(c4ccccc4)C(=O)C32)cc(OC)c1OC` (stereo not given), the composite z-score with Albumin (Bos taurus) was 0.877; in [2], -0.0328; in [3], -0.139; in experiment [4], 0.574; in [5] it was 1.13; in [6], 0.166. The composite z-score in the experiment with Sam68 (KHDRBS1) is 0.203; in [7], -0.776; in experiment [8] it was 0.498. Moreover, the composite Z-score in [1] was 0.32 (inactive).

For `CC(C)N1C(=O)[C@@]2(Cc3ccccc31)c1ccccc1C(=O)N(Cc1ccccc1Cl)[C@H]2c1ccc(CO)cc1`, the composite z-score was -0.594 in the experiment with Albumin (Bos taurus); -0.321 in experiment [2]; -0.152 in [3]; -0.154 in [4]; -0.472 in experiment [5]; -0.289 in experiment [6]. In addition, the values for the composite z-score (with Sam68 (KHDRBS1); in [7]; in experiment [8]) were -0.162, -0.465 and 0.0302, respectively. In addition, the composite Z-score in experiment [1] was 0.203 (inactive).

In the case of `CC(=O)NCCCC[C@@H]1NC(=O)[C@@H]2C[C@H](C(=O)NCCCCCNC(=O)CS)[C@H](c3cccc(OCCO)c3)N2C1=O`, the composite z-score with Albumin (Bos taurus) is -0.0839; in [2] it was -0.205; in [3], -0.159; in experiment [4] it was -0.0086; in experiment [5], -0.0704; in experiment [6] it was -0.0909. In addition, the composite z-score in the experiment with Sam68 (KHDRBS1) came out at 0.254; in experiment [7], 1.05; in experiment [8] it was 0.241. The composite Z-score in experiment [1] was 0.648 (inactive).

On to `C[C@H]1C2[C@H](Cc3ccccc3)NC(=O)[C@]23C(=O)N[C@H](Cc2ccccc2)C(=O)N2CCC[C@H]2C(=O)NC/C=C\C/C=C/C3[C@@H]2O[C@]12C` (stereo not given in full), for which the composite z-score with Albumin (Bos taurus) is 0.157; in experiment [2], -0.0613; in [3] it was 0.0022; in [4] it was 0.0997; in [5], -0.0175; in experiment [6], 0.249. The composite z-score in the experiment on Sam68 (KHDRBS1) stood at 0.194; in [7], 0.132; in [8], 0.78. Also, in [1], the composite Z-score was 0.0894 (inactive).

As for `Cc1ccc(S[C@]2(C(=O)NCCCN(C)C)CC(=O)N(Cc3cc(C(F)(F)F)cc(C(F)(F)F)c3)[C@@H]2c2ccc(CO)cc2I)cc1`, the composite z-score in the experiment with Albumin (Bos taurus) is -0.39; in [2], 0.462; in experiment [3], -0.0492; in experiment [4], 0.773; in [5] it was 0.961; in experiment [6], 0.135. The composite z-score in the experiment on Sam68 (KHDRBS1) is 0.375; in [7], -0.395; in experiment [8], -1.79. In experiment [1], the composite Z-score is -0.86 (inactive).

Regarding `[N-]=[N+]=Nc1ccccc1[C@@H]1OC(c2ccc(OCCCO)cc2)=N[C@]1(CCS(=O)(=O)c1ccccc1)C(N)=O`, the composite z-score was 0.935 with Albumin (Bos taurus); 0.308 in experiment [2]; 0.125 in experiment [3]; 0.438 in [4]; 2.02 in experiment [5]; 1.66 in [6]. The values for the composite z-score (with Sam68 (KHDRBS1); in [7]; in experiment [8]) were 1.29, -0.227 and 1.16, respectively. Also, the composite Z-score in experiment [1] is 0.185 (inactive).

For `O=C(NCCO)C1=C[C@H](Oc2ccccc2I)[C@@H](O)[C@H](N(Cc2ccco2)C(=O)Cc2ccccc2)C1`, the composite z-score was -0.884 with Albumin (Bos taurus); -0.0014 in experiment [2]; -0.0956 in experiment [3]; -0.17 in experiment [4]; -0.604 in experiment [5]; -0.0107 in experiment [6]. Besides, the composite z-score with Sam68 (KHDRBS1) is -0.24; in experiment [7], 0.607; in experiment [8], -0.981. Besides, the composite Z-score in experiment [1] is 0.524 (inactive).

As for `C=CCNC(=O)[C@H]1[C@@H]2C(=O)O[C@@H](c3ccccc3)[C@@H](c3ccccc3)N2[C@@H](c2ccccc2OCCO)[C@]12C(=O)Nc1ccc(C#CCCO)cc12`, the composite z-score with Albumin (Bos taurus) is -0.066; in experiment [2], -0.214; in experiment [3], -0.137; in experiment [4], 0.423; in experiment [5] it was 1.06; in [6] it was 0.0894. In addition, the composite z-score with Sam68 (KHDRBS1) was -0.0891; in experiment [7], -0.0022; in experiment [8], 0.801. The composite Z-score in [1] was 0.313 (inactive).

`O=C1C[C@@](C(=O)NCCN2CCOCC2)(c2ccc([N+](=O)[O-])cc2)[C@@H](c2ccc(CO)cc2)N1CC12CC3CC(CC(C3)C1)C2`: the composite z-score with Albumin (Bos taurus) is 0.0577; in experiment [2], 0.0208; in experiment [3] it was -0.084; in experiment [4], 0.548; in [5], 2.53; in experiment [6], 0.0978. For the same molecule, the composite z-score was found to be 1.29 in the experiment with Sam68 (KHDRBS1), 0.901 in experiment [7] and 0.926 in [8]. The composite Z-score in [1] was 0.0308 (inactive).

As for `C[N+](C)(C)CCCC[C@@H]1NC(=O)[C@H]2C[C@@H](C(=O)NCCCCCCNC(=O)CS)[C@@H](c3cccc(OCCO)c3)N2C1=O`, the composite z-score with Albumin (Bos taurus) is 0.492; in [2] it was -0.246; in experiment [3], -0.146; in [4] it was 0.881; in [5], 1.8; in experiment [6], 0.864. The figures for the composite z-score (in the experiment with Sam68 (KHDRBS1); in experiment [7]; in experiment [8]) were -0.365, -1.44 and -0.338, respectively. Further, in experiment [1], the composite Z-score is 3.4 (inactive).

As for `NC(=O)NCC#Cc1ccc2c(c1)[C@]1(C(=O)N2)[C@H](c2ccccc2OCCO)N2[C@H](c3ccccc3)[C@H](c3ccccc3)OC(=O)[C@H]2[C@@H]1C(=O)Nc1nc2ccccc2s1`, the composite z-score in the experiment with Albumin (Bos taurus) is 0.403; in experiment [2], 0.288; in experiment [3] it was -0.123; in experiment [4], 0.237; in [5], 1.63; in [6] it was 0.0159. Besides, the values for the composite z-score (in the experiment with Sam68 (KHDRBS1); in experiment [7]; in experiment [8]) were 1.07, -0.287 and 0.748, respectively. The composite Z-score in experiment [1] was 0.105 (inactive).
